Results as given in PubChem BioAssay.

Test: HepG2 cell viability effects, profiling panel, calcein-AM fluorescence, 48 h, basal (AID 1164); further: test concentration not given here
Settings: higher = more signal
For [N-]=[N+]=Nc1ccccc1[C@H]1OC(c2ccc(OCCCO)cc2)=N[C@@]1(Cc1ccccc1)C(=O)N1CCOCC1, the z-score was -1.12.
For CN1C(=O)C2C=CC(C(O)c3ccccc3)N(N3CCCCC3)C2C1=O (stereo not given), the z-score was -0.0624.
Molecule C=CCC(OC(C)=O)[C@@H]1[C@@H](N(Cc2ccc(-c3ccccc3)cc2)C(=O)Cc2ccc(F)cc2)c2cc(OCCCO)ccc2N1C(=O)c1ccc2ccccc2c1 (stereo not given in full) has a z-score of 0.278.
Work on COc1cc(CO)cc(I)c1O[C@H]1C=C(C(=O)NCCO)C[C@@H](N(C(=O)c2cc3ccccc3oc2=O)C2CCCCCC2)[C@@H]1O yielded a z-score of 1.11.
With CCCNC(=O)[C@@]1(Sc2ccc(C)cc2)CC(=O)N(Cc2ccccc2C(F)(F)F)[C@@H]1c1ccc(CO)cc1I the z-score was -1.14.
Work on NC(=O)[C@@H]1[C@H]2C(=O)O[C@H](c3ccccc3)[C@H](c3ccccc3)N2[C@H](c2ccc(OCCO)cc2)[C@@]12C(=O)Nc1ccc(C#CC3=CCCCC3)cc12 yielded a z-score of -3.51.
COCCCNC(=O)[C@@]1(Cc2ccccc2)N=C(c2ccc(OCCCO)cc2)O[C@H]1c1ccccc1CN=[N+]=[N-] gave a z-score of 0.941.
For Cc1ccc(C2C3C(=O)CC4C(=O)N(c5ccccc5)C(=O)C4C3CN2S(=O)(=O)c2ccc(C)cc2)cc1 (stereo not given), the z-score was 0.261.
Molecule O=C(NC1CC1)[C@@H]1c2ccccc2C(=O)N(Cc2cc(F)cc(C(F)(F)F)c2)[C@H]1c1ccc(CO)cc1 has a z-score of -0.134.
COc1cc2c(cc1O)C(c1cccs1)N(Cc1cccc(OC(F)(F)F)c1)CC2 (stereo not given) showed a z-score of -2.37.
For CCOC(=O)C1=CC[C@@H](c2ccccc2)N(S(=O)(=O)c2ccc(C)cc2)[C@H]1c1ccc(CC)cc1, the z-score was -0.217.
For CN1CCC(CCCO)=CC1c1cccs1 (stereo not given), the z-score was 0.369.
Molecule CCCCCN1CC=CC23O[C@@H]4C=CCOC(=O)[C@@H]4[C@H]2C(=O)N(C(C)CO)[C@@H]3C1=O (stereo not given in full) has a z-score of -0.177.
Molecule Cc1ccc(S[C@]2(C(=O)NCC(C)C)CC(=O)N(Cc3cc(C(F)(F)F)cc(C(F)(F)F)c3)[C@@H]2c2ccc(CO)cc2)cc1 has a z-score of -0.527.
CC1CC/C=C\[C@H]2OC34C=CCN(Cn5nnc6ccccc65)C(=O)[C@H]3N(CCCCCO)C(=O)[C@@H]4C2C(=O)O1 (stereo not given in full) gave a z-score of -0.841.
In the case of COc1ccc([Si](C)(C)[C@@H]2[C@@H](CCO)O[C@]3(C(=O)N(Cc4cccc(N5CCOC5=O)c4)c4ccccc43)[C@H]2C)cc1, the z-score was -0.769.
Work on CCCCN1CC=CC23O[C@@H]4C=CCCOC(=O)C4[C@H]2C(=O)N(CCCCCO)[C@@H]3C1=O (stereo not given in full) yielded a z-score of 0.858.
For COc1ccc(CCNC(=O)[C@@]2(C)c3ccccc3C(=O)N(c3ccc(C)cn3)[C@H]2c2ccc(CO)cc2)cc1, the z-score was -0.352.
In the case of COC(=O)[C@@]1(Cc2ccc(OC)cc2)[C@H]2c3cc(C(=O)N4CCCC4)n(Cc4nc5ccccc5[nH]4)c3C[C@H]2CN1C(=O)c1ccccc1, the z-score was -0.44.
In the case of [N-]=[N+]=NCc1ccccc1[C@@H]1OC(c2ccc(OCCCO)cc2)=N[C@]1(CCS(=O)(=O)c1ccccc1)C(=O)N1CCOCC1, the z-score was 0.502.
With CCOC(=O)C1=CC[C@H]2C(=O)N(c3ccccc3)C(=O)[C@@H]12 the z-score was 0.229.
With COC(=O)[C@@]1(Cc2ccc(F)cc2)[C@H]2c3cc(C(=O)N(C)C)n(Cc4ccc(C)o4)c3C[C@H]2CN1C(=O)c1ccccc1 the z-score was 0.625.
OCCCC1=CC(C2CC2)N(Cc2cccc(OC(F)(F)F)c2)CC1 (stereo not given) showed a z-score of 0.43.
CCOc1cc(C(O)C2C=CC3C(=O)N(c4ccccc4)C(=O)C3N2Nc2ccc(C(C)C)cc2)ccc1O (stereo not given) gave a z-score of -0.159.
In the case of CO[C@H]1O[C@H](CO)[C@@H](OC(=O)Nc2ccccc2)[C@@H]2OC(=O)[C@@H](Cc3ccc4ccccc4c3)C/C=C/C[C@H](Cc3ccc4ccccc4c3)C(=O)O[C@@H]12, the z-score was 0.705.
For CCOC(=O)C[C@H]1[C@H](OC(=O)c2ccc(C(=O)c3ccccc3)cc2)[C@@H](NC(=O)Cc2ccc(OC)cc2)c2cc(OCCCO)ccc2N1C(=O)c1ccc2ccccc2n1, the z-score was 0.493.
In the case of C=CC[C@]1(C(=O)N2CCOCC2)N=C(c2ccc(OCCCO)cc2)O[C@H]1c1ccccc1N=[N+]=[N-], the z-score was -0.0586.
Work on NC(=O)[C@@H]1[C@H]2C(=O)O[C@H](c3ccccc3)[C@H](c3ccccc3)N2[C@H](c2ccc(O)cc2)[C@@]12C(=O)Nc1ccc(C#CC3=CCCCC3)cc12 yielded a z-score of -5.06.
Molecule COCCCNC(=O)[C@]1(Cc2ccccc2)N=C(c2ccc(OCCCO)cc2)O[C@@H]1c1ccccc1CN=[N+]=[N-] has a z-score of 1.57.
In the case of CC(C)(C)OC(=O)CC[C@]1(C(N)=O)N=C(c2ccc(OCCCO)cc2)O[C@H]1c1ccccc1, the z-score was -0.61.
With O=C1C2C=CC(C(O)C=Cc3ccc([N+](=O)[O-])cc3)N(Nc3ccccc3F)C2C(=O)N1c1ccccc1 (stereo not given) the z-score was -0.0729.
Molecule C=C(CCCC)/C(=C/C[C@@H](OC(C)=O)c1ccccc1OCCO)c1cc(C(=O)OC)ccc1OC has a z-score of 0.741.
O=C1C2C=CC(C(O)c3ccc(F)cc3)N(Nc3ccc([N+](=O)[O-])cc3)C2C(=O)N1c1ccccc1 (stereo not given) showed a z-score of 0.679.
CC(=O)NCCCC[C@@H]1NC(=O)[C@H]2C[C@@H](C(=O)O)[C@@H](c3ccc(O)cc3)N2C1=O showed a z-score of -0.14.
In the case of COc1ccc([Si](C)(C)[C@H]2[C@H](CCn3cc([C@H](O)c4ccccc4)nn3)O[C@@]3(C(=O)N(C)c4ccccc43)[C@@H]2C)cc1, the z-score was 0.132.
